{"source": "PubChem BioAssay AID1159580", "about": "(chemical genetic matrix, 2015)", "assay": "chemical genetic growth profiling, strain panel (AID 1159580);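 note: tested at 20 µM; growth read once vehicle control cultures reached saturation at 30 °C; 1 = growth at the plate median or of vehicle wells; lower values mean less growth of the strain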", "details": "growth OD", "note": "In all, about 5,500 compounds went through this assay and about 2,000 (36%) were called active. Not shown: some 18% with an inconclusive outcome. The list shows a part of the results. Values without a mark were called inactive. Cut-off read from the data, not from the text of the source: active = normalized growth mostly below about 0.91 (no sharp cut-off); inconclusive = no clear call, values can overlap the other calls; inactive = mostly above about 0.92.", "data": [{"smiles": "COc1cc(OC)c2c(=O)c(O)c(-c3ccc(OC)c(OC)c3)oc2c1", "values": [{"measurement": "normalized growth", "setting": "S. cerevisiae deletion strains, locus YKL009W, strain mrt4, stronger effect = lower value", "value": "1.45 [resistant] (active)"}, {"measurement": "normalized growth", "setting": "S. cerevisiae deletion strains, locus YKL068W, stronger effect = lower value", "value": 0.994}, {"measurement": "normalized growth", "setting": "S. cerevisiae deletion strains, locus YKL085W, strain MDH1 (second series), stronger effect = lower value", "value": 1.05}, {"measurement": "normalized growth", "setting": "S. cerevisiae deletion strains, locus YKL085W, strain MDH1, stronger effect = lower value", "value": 1.05}, {"measurement": "normalized growth", "setting": "S. cerevisiae deletion strains, locus YKL160W, strain elf1, stronger effect = lower value", "value": 0.922}, {"measurement": "normalized growth", "setting": "S. cerevisiae deletion strains, locus YKL190W, strain CNB1, stronger effect = lower value", "value": "0.202 (active)"}, {"measurement": "normalized growth", "setting": "S. cerevisiae deletion strains, locus YKR001C, strain vps1, stronger effect = lower value", "value": "0.738 (active)"}, {"measurement": "normalized growth", "setting": "S. cerevisiae deletion strains, locus YKR026C, strain gcn3, stronger effect = lower value", "value": 0.959}, {"measurement": "normalized growth", "setting": "S. cerevisiae deletion strains, locus YKR091W, strain srl3, stronger effect = lower value", "value": 0.953}, {"measurement": "normalized growth", "setting": "S. cerevisiae deletion strains, locus YLL001W, strain dnm1, stronger effect = lower value", "value": 0.906}, {"measurement": "normalized growth", "setting": "S. cerevisiae deletion strains, locus YLL026W, stronger effect = lower value", "value": 0.972}, {"measurement": "normalized growth", "setting": "S. cerevisiae deletion strains, locus YLL041C, strain sdh2, stronger effect = lower value", "value": 0.933}, {"measurement": "normalized growth", "setting": "S. cerevisiae deletion strains, locus YLR027C, strain aat2, stronger effect = lower value", "value": "0.92 (active)"}, {"measurement": "normalized growth", "setting": "S. cerevisiae deletion strains, locus YLR039C, strain RIC1, stronger effect = lower value", "value": "0.227 (active)"}, {"measurement": "normalized growth", "setting": "S. cerevisiae deletion strains, locus YLR058C, strain SHM2, stronger effect = lower value", "value": "0.295 (active)"}, {"measurement": "normalized growth", "setting": "S. cerevisiae deletion strains, locus YLR102C, strain apc9, stronger effect = lower value", "value": 0.929}, {"measurement": "normalized growth", "setting": "S. cerevisiae deletion strains, locus YLR113W, strain HOG1, stronger effect = lower value", "value": 0.944}, {"measurement": "normalized growth", "setting": "S. cerevisiae deletion strains, locus YLR221C, strain rsa3, stronger effect = lower value", "value": "0.865 (active)"}, {"measurement": "normalized growth", "setting": "S. cerevisiae deletion strains, locus YLR258W, strain gsy2, stronger effect = lower value", "value": 0.917}, {"measurement": "normalized growth", "setting": "S. cerevisiae deletion strains, locus YLR262C, strain YPT6 (second series), stronger effect = lower value", "value": "0.655 (active)"}, {"measurement": "normalized growth", "setting": "S. cerevisiae deletion strains, locus YLR262C, strain YPT6, stronger effect = lower value", "value": "0.374 (active)"}, {"measurement": "normalized growth", "setting": "S. cerevisiae deletion strains, locus YLR268W, strain sec22, stronger effect = lower value", "value": "0.558 (active)"}, {"measurement": "normalized growth", "setting": "S. cerevisiae deletion strains, locus YLR320W, strain mms22, stronger effect = lower value", "value": "0.853 (active)"}, {"measurement": "normalized growth", "setting": "S. cerevisiae deletion strains, locus YLR342W, strain FKS1 (second series), stronger effect = lower value", "value": "0.341 (active)"}, {"measurement": "normalized growth", "setting": "S. cerevisiae deletion strains, locus YLR342W, strain FKS1, stronger effect = lower value", "value": "0.875 (active)"}, {"measurement": "normalized growth", "setting": "S. cerevisiae deletion strains, locus YLR357W, strain rsc2, stronger effect = lower value", "value": "0.705 (active)"}, {"measurement": "normalized growth", "setting": "S. cerevisiae deletion strains, locus YLR370C, strain arc18, stronger effect = lower value", "value": 0.967}, {"measurement": "normalized growth", "setting": "S. cerevisiae deletion strains, locus YLR371W, strain rom2, stronger effect = lower value", "value": "0.645 (active)"}, {"measurement": "normalized growth", "setting": "S. cerevisiae deletion strains, locus YLR384C, strain iki3, stronger effect = lower value", "value": 0.942}, {"measurement": "normalized growth", "setting": "S. cerevisiae deletion strains, locus YLR418C, strain cdc73, stronger effect = lower value", "value": "0.559 (active)"}, {"measurement": "normalized growth", "setting": "S. cerevisiae deletion strains, locus YML016C, strain PPZ1, stronger effect = lower value", "value": "0.155 (active)"}, {"measurement": "normalized growth", "setting": "S. cerevisiae deletion strains, locus YML032C, strain rad52, stronger effect = lower value", "value": 0.91}, {"measurement": "normalized growth", "setting": "S. cerevisiae deletion strains, locus YML120C, strain ndi1, stronger effect = lower value", "value": 0.948}, {"measurement": "normalized growth", "setting": "S. cerevisiae deletion strains, locus YML124C, strain tub3, stronger effect = lower value", "value": "0.845 (active)"}, {"measurement": "normalized growth", "setting": "S. cerevisiae deletion strains, locus YMR058W, strain fet3, stronger effect = lower value", "value": "0.35 (active)"}, {"measurement": "normalized growth", "setting": "S. cerevisiae deletion strains, locus YMR078C, strain ctf18, stronger effect = lower value", "value": 0.957}, {"measurement": "normalized growth", "setting": "S. cerevisiae deletion strains, locus YMR125W, strain sto1, stronger effect = lower value", "value": 0.982}, {"measurement": "normalized growth", "setting": "S. cerevisiae deletion strains, locus YMR129W, stronger effect = lower value", "value": 0.954}, {"measurement": "normalized growth", "setting": "S. cerevisiae deletion strains, locus YMR205C, strain PFK2, stronger effect = lower value", "value": "0.696 (active)"}, {"measurement": "normalized growth", "setting": "S. cerevisiae deletion strains, locus YMR223W, strain ubp8, stronger effect = lower value", "value": "0.759 (active)"}, {"measurement": "normalized growth", "setting": "S. cerevisiae deletion strains, locus YMR231W, strain pep5, stronger effect = lower value", "value": 0.973}, {"measurement": "normalized growth", "setting": "S. cerevisiae deletion strains, locus YMR307W, strain GAS1, stronger effect = lower value", "value": "0.381 (active)"}, {"measurement": "normalized growth", "setting": "S. cerevisiae deletion strains, locus YNL067W, strain RPL9B, stronger effect = lower value", "value": "0.438 (active)"}, {"measurement": "normalized growth", "setting": "S. cerevisiae deletion strains, locus YNL071W, strain lat1, stronger effect = lower value", "value": 0.975}, {"measurement": "normalized growth", "setting": "S. cerevisiae deletion strains, locus YNL153C, strain GIM3, stronger effect = lower value", "value": "0.446 (active)"}, {"measurement": "normalized growth", "setting": "S. cerevisiae deletion strains, locus YNL183C, strain NPR1, stronger effect = lower value", "value": 0.941}, {"measurement": "normalized growth", "setting": "S. cerevisiae deletion strains, locus YNL209W, strain ssb2, stronger effect = lower value", "value": "0.572 (active)"}, {"measurement": "normalized growth", "setting": "S. cerevisiae deletion strains, locus YNL233W, strain BNI4, stronger effect = lower value", "value": "0.601 (active)"}, {"measurement": "normalized growth", "setting": "S. cerevisiae deletion strains, locus YNL248C, strain rpa49, stronger effect = lower value", "value": 0.951}, {"measurement": "normalized growth", "setting": "S. cerevisiae deletion strains, locus YNL250W, strain rad50, stronger effect = lower value", "value": 1.01}, {"measurement": "normalized growth", "setting": "S. cerevisiae deletion strains, locus YNL271C, strain bni1, stronger effect = lower value", "value": 0.922}, {"measurement": "normalized growth", "setting": "S. cerevisiae deletion strains, locus YNL298W, strain CLA4, stronger effect = lower value", "value": 0.975}, {"measurement": "normalized growth", "setting": "S. cerevisiae deletion strains, locus YNL307C, strain MCK1, stronger effect = lower value", "value": "0.893 (active)"}, {"measurement": "normalized growth", "setting": "S. cerevisiae deletion strains, locus YNL322C, strain KRE1 (second series), stronger effect = lower value", "value": 0.961}, {"measurement": "normalized growth", "setting": "S. cerevisiae deletion strains, locus YNR049C, strain mso1, stronger effect = lower value", "value": 0.968}, {"measurement": "normalized growth", "setting": "S. cerevisiae deletion strains, locus YNR052C, strain pop2, stronger effect = lower value", "value": "0.761 (active)"}, {"measurement": "normalized growth", "setting": "S. cerevisiae deletion strains, locus YOL012C, strain htz1", "value": 0.232}, {"measurement": "normalized growth", "setting": "S. cerevisiae deletion strains, locus YOL147C, strain pex11, stronger effect = lower value", "value": "0.813 (active)"}, {"measurement": "normalized growth", "setting": "S. cerevisiae deletion strains, locus YOR001W, strain rrp6, stronger effect = lower value", "value": 0.922}, {"measurement": "normalized growth", "setting": "S. cerevisiae deletion strains, locus YOR061W, strain CKA2, stronger effect = lower value", "value": "0.285 (active)"}, {"measurement": "normalized growth", "setting": "S. cerevisiae deletion strains, locus YOR069W, strain VPS5, stronger effect = lower value", "value": "0.458 (active)"}, {"measurement": "normalized growth", "setting": "S. cerevisiae deletion strains, locus YOR070C, strain gyp1, stronger effect = lower value", "value": 0.968}, {"measurement": "normalized growth", "setting": "S. cerevisiae deletion strains, locus YOR080W, strain dia2, stronger effect = lower value", "value": 0.942}, {"measurement": "normalized growth", "setting": "S. cerevisiae deletion strains, locus YOR083W, strain WHI5, stronger effect = lower value", "value": "0.884 (active)"}, {"measurement": "normalized growth", "setting": "S. cerevisiae deletion strains, locus YOR106W, strain vam3, stronger effect = lower value", "value": "0.616 (active)"}, {"measurement": "normalized growth", "setting": "S. cerevisiae deletion strains, locus YOR136W, strain idh2, stronger effect = lower value", "value": "0.871 (active)"}, {"measurement": "normalized growth", "setting": "S. cerevisiae deletion strains, locus YOR144C, strain elg1, stronger effect = lower value", "value": "0.788 (active)"}, {"measurement": "normalized growth", "setting": "S. cerevisiae deletion strains, locus YOR184W, strain ser1, stronger effect = lower value", "value": "0.683 (active)"}, {"measurement": "normalized growth", "setting": "S. cerevisiae deletion strains, locus YOR231W, strain MKK1, stronger effect = lower value", "value": 0.991}, {"measurement": "normalized growth", "setting": "S. cerevisiae deletion strains, locus YOR265W, strain rbl2, stronger effect = lower value", "value": 0.94}, {"measurement": "normalized growth", "setting": "S. cerevisiae deletion strains, locus YOR270C, strain vph1, stronger effect = lower value", "value": "0.716 (active)"}, {"measurement": "normalized growth", "setting": "S. cerevisiae deletion strains, locus YOR290C, strain snf2, stronger effect = lower value", "value": "0.817 (active)"}, {"measurement": "normalized growth", "setting": "S. cerevisiae deletion strains, locus YOR316C, strain cot1, stronger effect = lower value", "value": 0.938}, {"measurement": "normalized growth", "setting": "S. cerevisiae deletion strains, locus YPL051W, strain arl3, stronger effect = lower value", "value": "0.763 (active)"}, {"measurement": "normalized growth", "setting": "S. cerevisiae deletion strains, locus YPL078C, strain atp4, stronger effect = lower value", "value": 0.958}, {"measurement": "normalized growth", "setting": "S. cerevisiae deletion strains, locus YPL106C, strain sse1, stronger effect = lower value", "value": "0.784 (active)"}, {"measurement": "normalized growth", "setting": "S. cerevisiae deletion strains, locus YPL240C, strain hsp82, stronger effect = lower value", "value": "0.92 (active)"}, {"measurement": "normalized growth", "setting": "S. cerevisiae deletion strains, locus YPL241C, strain CIN2, stronger effect = lower value", "value": "0.506 (active)"}, {"measurement": "normalized growth", "setting": "S. cerevisiae deletion strains, locus YPL256C, strain CLN2, stronger effect = lower value", "value": 0.969}, {"measurement": "normalized growth", "setting": "S. cerevisiae deletion strains, locus YPR119W, strain clb2, stronger effect = lower value", "value": 0.97}, {"measurement": "normalized growth", "setting": "S. cerevisiae deletion strains, locus YPR141C, strain kar3, stronger effect = lower value", "value": 0.996}, {"measurement": "normalized growth", "setting": "S. cerevisiae deletion strains, locus YPR163C, strain tif3, stronger effect = lower value", "value": "0.838 (active)"}, {"measurement": "normalized growth", "setting": "S. cerevisiae deletion strains, locus YPR167C, strain met16, stronger effect = lower value", "value": "0.78 (active)"}, {"measurement": "normalized growth", "setting": "S. cerevisiae deletion strains, strain wtn01, stronger effect = lower value", "value": "0.66 (active)"}, {"measurement": "normalized growth", "setting": "S. cerevisiae strains, strain wild type, stronger effect = lower value", "value": "0.102 (active)"}]}]}
